Experimental data taken from PubChem BioAssay.
Active and inactive are the calls of the source. Unless noted, the rule behind the calls is not given here.

Columns and labels:
[1] = A549 cell viability effects, profiling panel, calcein-AM fluorescence, 48 h, basal (AID 1162); details: higher = more signal; note: test concentration not given here
[2] = adipocyte viability effects, profiling panel, cell-based, 3T3-L1 adipocytes, calcein-AM fluorescence, 48 h, basal (AID 1163); details: 3T3-L1 adipocytes viability, higher = more signal; note: test concentration not given here
[3] = HepG2 cell viability effects, profiling panel, calcein-AM fluorescence, 48 h, basal (AID 1164); details: higher = more signal; note: test concentration not given here
[4] = MM1S cell viability effects, profiling panel, calcein-AM fluorescence, 48 h, basal (AID 1165); details: higher = more signal;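 note: viability of MM1S multiple myeloma cells under basal unstimulated conditions; test concentration not given here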
[5] = basal RPMI8226 viability, no added stimulus, profiling panel, cell-based, calcein-AM fluorescence, 48 h, PK04 Diversity Set (AID 1166); details: RPMI8226 myeloma viability, higher = more signal;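 note: cells grown under basal conditions without added stimulus; test concentration not given here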
[6] = basal HepG2 mitochondrial membrane potential changes, profiling panel, cell-based, JC-1 fluorescence, 24 h, 100 nL compound (AID 1167); details: higher = more signal; note: test concentration not given here
[7] = basal 3T3-L1 adipocyte mitochondrial potential changes, profiling panel, cell-based, JC-1 fluorescence, 3T3-L1 adipocytes, 24 h, 100 nL compound (AID 1168); details: JC-1 mitochondrial fluorescence, higher = more signal, called active from +8 up or from −8 down; note: test concentration not given here
[8] = basal RPMI8226 mitochondrial membrane potential changes, profiling panel, cell-based, JC-1 fluorescence, 24 h, 100 nL compound (AID 1169); details: RPMI8226 myeloma, JC-1 mitochondrial potential fluorescence, higher = more signal; note: test concentration not given here
[9] = basal MM1S mitochondrial membrane potential changes, profiling panel, cell-based, JC-1 fluorescence, 24 h, 100 nL compound (AID 1170); details: higher = more signal; note: test concentration not given here
[10] = A549 lung cancer cell viability effects, profiling panel, resazurin fluorescence, 24 h, PK04 Diversity Set (AID 1171); details: higher = more signal, called active from +8 up or from −8 down; note: test concentration not given here
[11] = HepG2 liver cancer cell viability effects, profiling panel, resazurin fluorescence, 24 h, PK04 Diversity Set (AID 1172); details: higher = more signal; note: test concentration not given here
[12] = basal S. cerevisiae growth modulation, no modifier, primary screen, OD600, strain BY4716, 24 h, basal condition (AID 1173); details: OD600, 24 h, higher = more signal, called active from +8 up or from −8 down
[13] = MM1S myeloma cell viability, profiling panel, resazurin fluorescence, basal, 24 h, PK04 Diversity Set (AID 1174); details: higher = more signal, called active from +8 up or from −8 down;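 note: MM1S multiple myeloma cell line; test concentration not given here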
[14] = molecular target: Dihydroorotate dehydrogenase (quinone), mitochondrial (Plasmodium falciparum (isolate 3D7)) (UniProt Q08210); experiment: PfDHODH enzyme inhibitors, primary screen, biochemical, C-terminal His tag, absorbance 600 nm (AID 1175); details: DCIP absorbance 600 nm, higher = more signal, called active from +8 up or from −8 down;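 note: recombinant parasite enzyme with a five histidine tag at its C terminus; test concentration not given here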
Dihydroorotate dehydrogenase (quinone), mitochondrial (Plasmodium falciparum (isolate 3D7)), sequence (Q08210 whole entry, looked up): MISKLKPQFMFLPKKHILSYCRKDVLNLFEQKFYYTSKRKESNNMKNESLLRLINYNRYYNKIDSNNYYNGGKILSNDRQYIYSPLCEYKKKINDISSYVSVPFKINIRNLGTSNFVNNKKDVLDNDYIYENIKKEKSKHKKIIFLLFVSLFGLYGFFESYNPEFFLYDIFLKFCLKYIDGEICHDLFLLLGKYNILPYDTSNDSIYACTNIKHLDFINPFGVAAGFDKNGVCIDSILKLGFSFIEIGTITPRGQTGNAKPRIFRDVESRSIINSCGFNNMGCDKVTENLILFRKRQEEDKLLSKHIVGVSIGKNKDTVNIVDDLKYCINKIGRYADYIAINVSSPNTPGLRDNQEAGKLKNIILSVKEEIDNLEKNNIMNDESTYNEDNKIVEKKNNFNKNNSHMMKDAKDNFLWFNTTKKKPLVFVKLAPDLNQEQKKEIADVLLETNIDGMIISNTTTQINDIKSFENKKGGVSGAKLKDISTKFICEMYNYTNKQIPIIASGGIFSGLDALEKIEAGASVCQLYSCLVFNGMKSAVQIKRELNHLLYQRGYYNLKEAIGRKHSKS

[15] = P. aeruginosa biofilm formation inhibitors, primary screen, strain PAO1, LB-PBS medium, absorbance 600 nm (AID 1176); note: test concentration not given here; details: P. aeruginosa PAO1 growth/biofilm, A600, 12 h; higher = more signal
[16] = S. cerevisiae RM11-1a growth modifiers, primary screen, strain RM11-1a, OD600, basal, 24 h (AID 1177); details: OD600, 24 h, higher = more signal, called active from +8 up or from −8 down;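 note: cultures grown under basal conditions with no added stressor; test concentration not given here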
[17] = E. coli acrAB mutant growth effects, primary screen, E. coli filamentation inducers, strain DRC39, OD650, 24 h (AID 1178); details: higher = more signal, called active from +8 up or from −8 down;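 note: growth measured as culture turbidity by optical density at 650 nm; test concentration not given here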
[18] = E. coli acrAB mutant growth effects, primary screen, E. coli filamentation inducers, strain DRC39, OD650, 48 h (AID 1179);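 note: screen aims at cell division blockers that make cells filament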; details: E. coli DRC39 delta-acrAB growth, higher = more signal, called active from +8 up or from −8 down
[19] = RPMI8226 myeloma cell viability, profiling panel, resazurin fluorescence, basal, 24 h, PK04 Diversity Set (AID 1180); details: higher = more signal;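 note: RPMI8826 multiple myeloma cell line at 5000 cells per well; test concentration not given here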
[20] = molecular target: E3 ubiquitin-protein ligase XIAP (Homo sapiens) (UniProt P98170); experiment: XIAP binders, primary screen, biophysical, small-molecule microarray, fluorescence 635 nm (AID 1181); details: small-molecule microarray binding, higher = more signal;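 note: score merges 667 nm emission and signal to noise over triplicate slides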
E3 ubiquitin-protein ligase XIAP (Homo sapiens), sequence (P98170 whole entry, looked up): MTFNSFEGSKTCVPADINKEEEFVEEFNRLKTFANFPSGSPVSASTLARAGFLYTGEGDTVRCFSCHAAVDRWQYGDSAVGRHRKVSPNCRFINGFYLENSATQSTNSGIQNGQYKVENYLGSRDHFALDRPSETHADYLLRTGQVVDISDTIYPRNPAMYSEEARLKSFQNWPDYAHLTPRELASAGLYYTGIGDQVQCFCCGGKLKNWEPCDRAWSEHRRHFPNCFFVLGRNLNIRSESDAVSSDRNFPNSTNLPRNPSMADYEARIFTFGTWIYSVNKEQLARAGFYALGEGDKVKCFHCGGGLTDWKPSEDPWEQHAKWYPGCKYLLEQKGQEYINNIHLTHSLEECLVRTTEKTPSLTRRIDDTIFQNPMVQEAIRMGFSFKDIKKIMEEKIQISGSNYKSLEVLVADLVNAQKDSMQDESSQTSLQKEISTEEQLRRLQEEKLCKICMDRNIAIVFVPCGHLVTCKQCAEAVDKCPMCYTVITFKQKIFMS

| Structure (SMILES) | z-score [1] | z-score [2] | z-score [3] | z-score [4] | z-score [5] | z-score [6] | z-score [7] | z-score [8] | z-score [9] | z-score [10] | z-score [11] | z-score [12] | z-score [13] | composite z-score [14] | z-score [15] | z-score [16] | z-score [17] | z-score [18] | z-score [19] | composite z-score [20] |
| --- | --- | --- | --- | --- | --- | --- | --- | --- | --- | --- | --- | --- | --- | --- | --- | --- | --- | --- | --- | --- |
| COc1ccc(C#Cc2ccc3c(c2)[C@]2(C(=O)N3)[C@H](c3ccc(OCCO)cc3)N3[C@H](c4ccccc4)[C@H](c4ccccc4)OC(=O)[C@H]3[C@@H]2C(=O)Nc2nc3ccccc3s2)cc1 | 1.47 | 0.292 | 0.891 | -1.69 | -1.37 | -2.95 | 6.28 (inactive) | -1.3 | -1.71 | -1.23 (inactive) | 0.534 | 0.436 (inactive) | 0.217 (inactive) | -3.02 (inactive) | 3.64 (inactive) | 1.55 (inactive) | 0.528 (inactive) | 1.25 (inactive) | 0.174 | 0.75 |
| Cc1ccc(S(=O)(=O)N2CC(C(=O)O)=CCC2c2ccccc2)cc1 (stereo not given) | -0.901 | 0.324 | -0.772 | -0.249 | -1.19 | -0.644 | -2.04 (inactive) | -0.25 | 1.53 | -0.717 (inactive) | -1.31 | 0.558 (inactive) | -2.27 (inactive) | 0.154 (inactive) | 0.12 (inactive) | 0.437 (inactive) | -1.28 (inactive) | -1.15 (inactive) | -0.931 | 0.155 |
| O=P(NCC1(CC2(c3ccccc3)CO2)CC1)(c1ccccc1)c1ccccc1 (stereo not given) | -1.08 | -0.933 | 0.676 | 0.116 | 0.0906 | -0.187 | 0.48 (inactive) | 0.125 | -0.792 | 0.316 (inactive) | -0.293 | 1.19 (inactive) | -0.242 (inactive) | -0.402 (inactive) | 0.191 (inactive) | 2.7 (inactive) | -0.191 (inactive) | -0.0173 (inactive) | 0.0301 | -0.102 |
| O=C1C2C=CC(C(O)c3cccc4ccccc34)N(n3cnnc3)C2C(=O)N1Cc1ccccc1 (stereo not given) | -0.986 | -0.06 | -1.6 | -0.467 | -1.81 | -1.23 | -1.18 (inactive) | -0.0245 | -0.0153 | -0.522 (inactive) | -0.447 | -17.4 (active) | -1.24 (inactive) | -2.08 (inactive) | -0.128 (inactive) | -23.2 (active) | -1.24 (inactive) | -1.14 (inactive) | -1.07 | -0.0421 |
| CC(C)(C)OC(=O)CC[C@@]1(C(N)=O)N=C(c2ccc(OCCCO)cc2)O[C@@H]1c1ccccc1N=[N+]=[N-] | 1.37 | 0.337 | 2.25 | 1.46 | 0.415 | 0.221 | 0.951 (inactive) | -0.892 | -0.706 | -0.763 (inactive) | 0.55 | -0.231 (inactive) | -0.134 (inactive) | 0.974 (inactive) | -0.18 (inactive) | 0.045 (inactive) | 0.397 (inactive) | 0.529 (inactive) | 0.288 | 0.0908 |
| COc1ccc(C(O)C2C=CC3C(=O)N(c4ccccc4)C(=O)C3N2Nc2ccccc2)c2ccccc12 (stereo not given) | -0.308 | -2.02 | 0.407 | -0.174 | -0.858 | -1.37 | -0.849 (inactive) | -0.86 | -0.978 | -0.301 (inactive) | -1.41 | -5.12 (inactive) | -1.42 (inactive) | 0.896 (inactive) | 1.48 (inactive) | 0.163 (inactive) | -1.05 (inactive) | -0.0025 (inactive) | -1.95 | -0.0049 |
| O=c1cccc(-c2ccccc2)o1 | -1.18 | 0.0455 | -0.738 | -1.11 | -0.664 | -1.05 | 0.221 (inactive) | 0.826 | -0.435 | 0.299 (inactive) | 0.123 | -5.07 (inactive) | 0.0841 (inactive) | -0.403 (inactive) | 0.421 (inactive) | 0.434 (inactive) | -0.438 (inactive) | 0.0997 (inactive) | -0.156 | 0.045 |
